The supplement of paper PMC11732987, “Enantioselective OTUD7B fragment discovery through chemoproteomics screening and high-throughput optimisation” (Communications Chemistry, 2025)

Experiments:
Assay in all cases: log2 ratio of Biotin-Ahx-Ub-VS probe labelling (fragment/DMSO); higher = less target engagement (more negative = stronger competition), active = hit call of the paper (q ≤ 0.05, log2 ratio ≤ -1)
Conditions in all cases: compound concentration: 200 uM; treatment time: 3 h
[1] = target: T1, USP42 (UniProt Q9H9J4)
T1 sequence (whole entry): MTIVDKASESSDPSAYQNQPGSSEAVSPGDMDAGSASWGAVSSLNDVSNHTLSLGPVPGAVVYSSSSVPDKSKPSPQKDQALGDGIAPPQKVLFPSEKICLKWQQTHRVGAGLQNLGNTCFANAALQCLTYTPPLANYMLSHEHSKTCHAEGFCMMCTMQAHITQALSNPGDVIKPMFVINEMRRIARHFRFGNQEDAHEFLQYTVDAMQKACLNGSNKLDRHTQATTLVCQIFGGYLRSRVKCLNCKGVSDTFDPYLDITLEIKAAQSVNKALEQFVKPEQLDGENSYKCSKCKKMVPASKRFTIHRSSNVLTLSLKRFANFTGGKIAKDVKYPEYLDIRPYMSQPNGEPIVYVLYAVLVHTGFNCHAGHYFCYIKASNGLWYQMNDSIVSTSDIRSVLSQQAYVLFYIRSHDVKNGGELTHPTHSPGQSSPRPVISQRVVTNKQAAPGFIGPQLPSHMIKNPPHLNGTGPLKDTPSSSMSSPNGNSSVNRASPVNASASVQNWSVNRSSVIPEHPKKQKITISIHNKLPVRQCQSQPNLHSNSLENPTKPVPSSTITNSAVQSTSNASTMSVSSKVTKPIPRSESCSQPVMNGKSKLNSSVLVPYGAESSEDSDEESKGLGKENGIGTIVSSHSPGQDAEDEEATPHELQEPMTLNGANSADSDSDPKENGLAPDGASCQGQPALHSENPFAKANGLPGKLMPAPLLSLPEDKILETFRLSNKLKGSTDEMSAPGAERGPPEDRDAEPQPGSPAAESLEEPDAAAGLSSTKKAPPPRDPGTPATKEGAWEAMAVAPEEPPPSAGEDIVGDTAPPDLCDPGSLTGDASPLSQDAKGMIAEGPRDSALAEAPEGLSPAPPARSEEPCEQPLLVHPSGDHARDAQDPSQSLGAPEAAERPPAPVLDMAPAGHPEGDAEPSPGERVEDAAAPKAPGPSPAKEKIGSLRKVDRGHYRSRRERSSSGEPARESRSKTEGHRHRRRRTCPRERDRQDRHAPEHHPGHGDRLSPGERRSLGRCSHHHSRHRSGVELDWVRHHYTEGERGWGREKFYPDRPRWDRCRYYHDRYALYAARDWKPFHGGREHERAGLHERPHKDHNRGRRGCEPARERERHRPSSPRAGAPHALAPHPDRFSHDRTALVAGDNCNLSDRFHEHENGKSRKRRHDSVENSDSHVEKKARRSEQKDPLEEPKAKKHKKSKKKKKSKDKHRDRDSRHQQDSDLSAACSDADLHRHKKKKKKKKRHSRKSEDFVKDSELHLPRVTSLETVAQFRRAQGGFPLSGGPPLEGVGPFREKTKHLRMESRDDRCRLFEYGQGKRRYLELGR
Outline: (§1)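 Labelled DUBs from HEK293T lysate were NeutrAvidin-enriched, digested with LysC and trypsin, and run by diaPASEF LC-MS/MS. Before that, each 495 µg sample in Tris/CHAPS/IGEPAL buffer with protease inhibitors was treated in triplicate with fragment at 200 µM or vehicle for 3 h, then with Biotin-Ahx-Ub-VS at 0.5 µM final for 1 h. Values are average log2 ratios of fragment over vehicle by unpaired t-test, based on global-median-normalised Spectronaut label-free quantities from proteins with ≥2 unique peptides.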

[2] = target: USP46 (UniProt P62068)
Outline: as §1

[3] = target: T2, USP47 (UniProt Q96K76)
T2 sequence (whole entry): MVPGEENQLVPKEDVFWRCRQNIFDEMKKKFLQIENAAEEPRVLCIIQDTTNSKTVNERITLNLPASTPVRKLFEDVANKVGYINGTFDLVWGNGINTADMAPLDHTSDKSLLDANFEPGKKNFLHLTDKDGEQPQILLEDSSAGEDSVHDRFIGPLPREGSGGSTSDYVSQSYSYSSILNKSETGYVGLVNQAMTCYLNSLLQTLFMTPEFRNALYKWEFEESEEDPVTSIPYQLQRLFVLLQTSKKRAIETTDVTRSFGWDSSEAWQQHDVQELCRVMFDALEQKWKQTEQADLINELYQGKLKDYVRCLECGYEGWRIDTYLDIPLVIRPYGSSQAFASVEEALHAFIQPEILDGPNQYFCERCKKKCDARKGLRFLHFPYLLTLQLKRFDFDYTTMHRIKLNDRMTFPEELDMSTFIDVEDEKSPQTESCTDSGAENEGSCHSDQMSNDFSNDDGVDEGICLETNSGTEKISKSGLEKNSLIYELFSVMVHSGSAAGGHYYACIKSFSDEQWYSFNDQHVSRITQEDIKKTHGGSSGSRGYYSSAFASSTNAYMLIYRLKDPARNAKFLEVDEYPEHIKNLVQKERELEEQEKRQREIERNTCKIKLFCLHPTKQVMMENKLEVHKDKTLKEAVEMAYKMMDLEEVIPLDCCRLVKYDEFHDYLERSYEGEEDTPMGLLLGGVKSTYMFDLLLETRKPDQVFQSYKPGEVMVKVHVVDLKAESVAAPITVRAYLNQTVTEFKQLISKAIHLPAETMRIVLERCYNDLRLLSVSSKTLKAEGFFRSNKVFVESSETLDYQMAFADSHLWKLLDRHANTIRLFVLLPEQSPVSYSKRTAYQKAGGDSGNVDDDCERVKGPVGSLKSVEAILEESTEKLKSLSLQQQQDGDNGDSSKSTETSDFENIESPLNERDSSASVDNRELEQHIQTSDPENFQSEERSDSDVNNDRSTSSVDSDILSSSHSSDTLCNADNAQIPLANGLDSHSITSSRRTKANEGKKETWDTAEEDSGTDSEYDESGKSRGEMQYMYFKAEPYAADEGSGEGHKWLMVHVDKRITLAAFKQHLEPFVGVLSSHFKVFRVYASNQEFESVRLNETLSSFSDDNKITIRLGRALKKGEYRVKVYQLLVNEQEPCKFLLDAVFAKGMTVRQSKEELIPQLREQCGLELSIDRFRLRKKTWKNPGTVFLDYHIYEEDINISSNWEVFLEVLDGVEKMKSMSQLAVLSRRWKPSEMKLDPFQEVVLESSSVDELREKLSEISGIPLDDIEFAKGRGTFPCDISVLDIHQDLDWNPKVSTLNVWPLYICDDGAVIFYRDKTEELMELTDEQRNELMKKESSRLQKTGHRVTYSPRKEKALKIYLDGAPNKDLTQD
Outline: as §1

[4] = target: T3, USP48 (UniProt Q86UV5)
T3 sequence (whole entry): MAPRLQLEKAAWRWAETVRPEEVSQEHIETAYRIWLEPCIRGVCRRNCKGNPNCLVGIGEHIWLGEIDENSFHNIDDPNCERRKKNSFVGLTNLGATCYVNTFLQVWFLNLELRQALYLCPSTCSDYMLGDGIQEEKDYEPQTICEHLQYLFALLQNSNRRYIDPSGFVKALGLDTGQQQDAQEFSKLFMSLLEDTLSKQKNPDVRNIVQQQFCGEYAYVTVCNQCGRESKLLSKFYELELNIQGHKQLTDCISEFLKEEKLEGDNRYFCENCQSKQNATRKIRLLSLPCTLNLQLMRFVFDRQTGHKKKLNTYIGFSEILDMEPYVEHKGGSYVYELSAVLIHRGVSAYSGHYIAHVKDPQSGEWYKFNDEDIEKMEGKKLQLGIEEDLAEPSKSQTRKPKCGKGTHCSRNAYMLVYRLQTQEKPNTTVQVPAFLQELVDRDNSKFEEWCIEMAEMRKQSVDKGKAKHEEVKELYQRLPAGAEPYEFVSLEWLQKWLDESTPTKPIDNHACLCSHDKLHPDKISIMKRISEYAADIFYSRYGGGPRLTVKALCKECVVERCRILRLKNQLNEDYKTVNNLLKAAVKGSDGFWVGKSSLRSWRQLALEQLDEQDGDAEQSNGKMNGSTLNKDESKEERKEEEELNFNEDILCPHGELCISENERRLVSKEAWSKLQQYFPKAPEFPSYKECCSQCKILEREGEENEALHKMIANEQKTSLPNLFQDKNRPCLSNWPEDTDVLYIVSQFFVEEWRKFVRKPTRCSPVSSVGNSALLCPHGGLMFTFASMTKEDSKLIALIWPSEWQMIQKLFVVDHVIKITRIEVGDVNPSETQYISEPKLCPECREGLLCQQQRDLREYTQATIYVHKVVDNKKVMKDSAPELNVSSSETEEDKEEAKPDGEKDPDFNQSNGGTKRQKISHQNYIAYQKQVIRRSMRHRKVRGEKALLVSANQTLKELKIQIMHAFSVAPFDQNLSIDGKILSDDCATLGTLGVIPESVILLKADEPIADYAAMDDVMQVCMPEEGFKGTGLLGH
Outline: as §1

[5] = target: T4, USP5 (UniProt P45974)
T4 sequence (whole entry): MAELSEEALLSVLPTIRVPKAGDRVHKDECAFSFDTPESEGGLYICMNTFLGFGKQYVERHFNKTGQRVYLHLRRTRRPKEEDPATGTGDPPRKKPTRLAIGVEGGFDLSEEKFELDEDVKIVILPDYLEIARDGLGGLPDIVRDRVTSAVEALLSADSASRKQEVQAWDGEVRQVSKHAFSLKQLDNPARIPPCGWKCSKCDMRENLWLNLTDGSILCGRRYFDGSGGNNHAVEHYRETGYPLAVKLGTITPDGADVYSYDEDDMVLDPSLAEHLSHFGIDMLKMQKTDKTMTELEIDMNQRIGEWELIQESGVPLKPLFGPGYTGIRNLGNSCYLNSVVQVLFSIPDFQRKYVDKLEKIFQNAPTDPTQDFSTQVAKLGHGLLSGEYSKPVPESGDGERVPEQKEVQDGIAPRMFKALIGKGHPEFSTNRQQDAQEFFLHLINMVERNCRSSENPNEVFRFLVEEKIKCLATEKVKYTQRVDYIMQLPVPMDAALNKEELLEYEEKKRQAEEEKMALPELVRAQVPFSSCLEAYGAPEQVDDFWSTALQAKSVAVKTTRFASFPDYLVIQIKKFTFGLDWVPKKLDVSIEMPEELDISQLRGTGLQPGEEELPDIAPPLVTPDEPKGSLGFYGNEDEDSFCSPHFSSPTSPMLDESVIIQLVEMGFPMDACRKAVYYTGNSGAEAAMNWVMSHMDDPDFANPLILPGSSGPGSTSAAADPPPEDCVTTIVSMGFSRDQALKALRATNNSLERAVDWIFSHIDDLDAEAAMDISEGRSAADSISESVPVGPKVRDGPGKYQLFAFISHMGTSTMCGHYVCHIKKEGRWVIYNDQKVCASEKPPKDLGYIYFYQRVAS
Outline: as §1

[6] = target: USP54 (UniProt Q70EL1)
Outline: as §1

[7] = target: USP7 (UniProt Q93009)
Outline: as §1

[8] = target: T5, USP8 (UniProt P40818)
T5 sequence (whole entry): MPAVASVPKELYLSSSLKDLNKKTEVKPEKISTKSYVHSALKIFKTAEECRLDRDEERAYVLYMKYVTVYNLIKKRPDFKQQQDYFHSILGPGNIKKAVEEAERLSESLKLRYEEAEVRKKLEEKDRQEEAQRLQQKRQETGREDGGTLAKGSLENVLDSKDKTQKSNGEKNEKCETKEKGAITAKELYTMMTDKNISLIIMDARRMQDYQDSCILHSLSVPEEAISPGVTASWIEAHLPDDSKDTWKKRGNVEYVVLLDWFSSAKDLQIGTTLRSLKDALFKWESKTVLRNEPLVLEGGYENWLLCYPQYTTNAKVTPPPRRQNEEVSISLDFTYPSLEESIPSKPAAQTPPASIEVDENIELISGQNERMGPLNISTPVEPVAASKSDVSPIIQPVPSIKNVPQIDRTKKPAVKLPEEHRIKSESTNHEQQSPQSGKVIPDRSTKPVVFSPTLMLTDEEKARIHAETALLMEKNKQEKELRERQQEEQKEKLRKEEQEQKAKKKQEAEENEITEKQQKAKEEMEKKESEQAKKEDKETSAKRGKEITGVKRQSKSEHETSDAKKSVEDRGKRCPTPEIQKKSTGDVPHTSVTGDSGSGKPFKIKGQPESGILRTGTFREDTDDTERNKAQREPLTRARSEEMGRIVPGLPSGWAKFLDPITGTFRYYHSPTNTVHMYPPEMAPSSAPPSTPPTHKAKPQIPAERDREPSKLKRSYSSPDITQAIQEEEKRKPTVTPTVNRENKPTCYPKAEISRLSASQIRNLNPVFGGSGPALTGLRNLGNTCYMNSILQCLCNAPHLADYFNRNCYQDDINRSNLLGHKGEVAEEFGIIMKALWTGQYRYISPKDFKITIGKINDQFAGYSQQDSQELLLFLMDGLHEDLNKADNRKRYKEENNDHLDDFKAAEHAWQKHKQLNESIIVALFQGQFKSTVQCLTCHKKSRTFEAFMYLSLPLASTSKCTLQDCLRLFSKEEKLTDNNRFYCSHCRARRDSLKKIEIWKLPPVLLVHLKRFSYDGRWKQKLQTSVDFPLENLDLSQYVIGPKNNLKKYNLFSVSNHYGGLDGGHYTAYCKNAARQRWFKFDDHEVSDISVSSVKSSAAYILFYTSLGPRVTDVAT
Outline: as §1

Measured: log2 ratio of Biotin-Ahx-Ub-VS probe labelling

USP7, sequence (Q93009 whole entry, looked up): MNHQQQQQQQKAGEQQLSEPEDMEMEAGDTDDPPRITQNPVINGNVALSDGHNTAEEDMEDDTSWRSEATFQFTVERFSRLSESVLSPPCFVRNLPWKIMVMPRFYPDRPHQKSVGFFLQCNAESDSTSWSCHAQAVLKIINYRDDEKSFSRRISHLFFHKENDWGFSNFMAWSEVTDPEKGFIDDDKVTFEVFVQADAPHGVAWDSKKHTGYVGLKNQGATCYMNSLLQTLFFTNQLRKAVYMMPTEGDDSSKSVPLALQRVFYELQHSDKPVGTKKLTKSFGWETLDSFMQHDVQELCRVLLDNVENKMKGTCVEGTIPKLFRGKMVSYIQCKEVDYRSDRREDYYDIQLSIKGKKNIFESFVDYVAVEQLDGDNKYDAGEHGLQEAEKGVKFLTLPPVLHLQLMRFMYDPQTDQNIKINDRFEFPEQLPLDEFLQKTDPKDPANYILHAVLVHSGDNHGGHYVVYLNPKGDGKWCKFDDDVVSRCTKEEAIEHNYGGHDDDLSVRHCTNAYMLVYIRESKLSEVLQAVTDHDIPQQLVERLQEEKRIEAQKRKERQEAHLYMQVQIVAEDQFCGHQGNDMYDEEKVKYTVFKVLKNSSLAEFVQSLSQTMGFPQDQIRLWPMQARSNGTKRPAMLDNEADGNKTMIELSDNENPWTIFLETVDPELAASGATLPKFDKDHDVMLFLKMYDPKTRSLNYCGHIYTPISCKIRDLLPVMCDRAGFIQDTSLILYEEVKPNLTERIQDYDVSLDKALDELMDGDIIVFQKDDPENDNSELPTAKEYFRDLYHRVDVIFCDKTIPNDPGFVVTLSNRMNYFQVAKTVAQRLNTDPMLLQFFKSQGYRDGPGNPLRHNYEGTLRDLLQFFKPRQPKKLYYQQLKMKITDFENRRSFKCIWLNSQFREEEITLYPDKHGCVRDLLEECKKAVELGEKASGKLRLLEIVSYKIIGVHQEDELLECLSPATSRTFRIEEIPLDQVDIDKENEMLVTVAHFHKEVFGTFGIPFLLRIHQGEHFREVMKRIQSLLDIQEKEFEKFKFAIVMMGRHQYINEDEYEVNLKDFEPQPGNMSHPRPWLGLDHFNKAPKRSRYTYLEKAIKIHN
USP54, sequence (Q70EL1 whole entry): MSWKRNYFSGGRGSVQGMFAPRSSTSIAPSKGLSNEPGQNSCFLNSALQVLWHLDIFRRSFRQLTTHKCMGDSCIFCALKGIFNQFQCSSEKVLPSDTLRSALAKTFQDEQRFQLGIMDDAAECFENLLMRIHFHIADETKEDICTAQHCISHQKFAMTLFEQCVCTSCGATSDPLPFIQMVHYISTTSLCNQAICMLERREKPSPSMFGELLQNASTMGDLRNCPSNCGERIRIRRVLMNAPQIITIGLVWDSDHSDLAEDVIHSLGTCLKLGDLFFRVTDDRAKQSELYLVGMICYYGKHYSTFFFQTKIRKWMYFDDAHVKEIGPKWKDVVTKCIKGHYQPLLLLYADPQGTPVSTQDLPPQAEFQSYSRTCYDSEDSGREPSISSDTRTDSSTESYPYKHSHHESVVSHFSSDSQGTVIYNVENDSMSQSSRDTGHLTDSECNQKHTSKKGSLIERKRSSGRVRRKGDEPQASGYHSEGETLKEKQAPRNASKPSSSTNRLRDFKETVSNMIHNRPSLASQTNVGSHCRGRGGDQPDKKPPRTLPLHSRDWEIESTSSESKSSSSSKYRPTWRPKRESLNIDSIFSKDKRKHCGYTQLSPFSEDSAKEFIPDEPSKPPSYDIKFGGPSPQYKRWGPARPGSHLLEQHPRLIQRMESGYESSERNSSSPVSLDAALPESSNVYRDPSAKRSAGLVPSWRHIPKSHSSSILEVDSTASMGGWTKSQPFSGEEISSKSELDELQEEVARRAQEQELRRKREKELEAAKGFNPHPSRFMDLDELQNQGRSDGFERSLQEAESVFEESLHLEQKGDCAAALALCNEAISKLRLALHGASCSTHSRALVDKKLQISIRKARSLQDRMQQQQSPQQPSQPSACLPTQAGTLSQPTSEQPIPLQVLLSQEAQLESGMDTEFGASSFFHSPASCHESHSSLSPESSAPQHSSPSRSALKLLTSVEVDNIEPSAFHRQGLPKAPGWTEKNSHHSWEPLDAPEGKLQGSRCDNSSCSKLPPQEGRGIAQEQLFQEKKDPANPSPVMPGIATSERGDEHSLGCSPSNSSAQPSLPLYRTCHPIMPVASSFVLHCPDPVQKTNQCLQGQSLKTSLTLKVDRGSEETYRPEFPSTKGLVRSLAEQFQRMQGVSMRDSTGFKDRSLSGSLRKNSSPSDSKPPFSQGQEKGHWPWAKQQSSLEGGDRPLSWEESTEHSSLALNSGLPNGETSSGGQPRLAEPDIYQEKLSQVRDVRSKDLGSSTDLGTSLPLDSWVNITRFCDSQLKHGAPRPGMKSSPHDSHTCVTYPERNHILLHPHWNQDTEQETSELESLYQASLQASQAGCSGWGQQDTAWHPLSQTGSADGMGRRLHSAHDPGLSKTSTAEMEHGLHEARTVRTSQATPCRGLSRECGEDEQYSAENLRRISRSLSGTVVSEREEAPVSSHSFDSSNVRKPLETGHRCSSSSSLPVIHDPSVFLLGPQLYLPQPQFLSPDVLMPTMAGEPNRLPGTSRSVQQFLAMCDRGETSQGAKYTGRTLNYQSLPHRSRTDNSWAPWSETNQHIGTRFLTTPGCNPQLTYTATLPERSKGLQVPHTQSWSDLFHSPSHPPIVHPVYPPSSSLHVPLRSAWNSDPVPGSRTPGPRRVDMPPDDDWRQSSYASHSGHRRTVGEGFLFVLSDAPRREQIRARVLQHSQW
USP46, sequence (P62068 whole entry): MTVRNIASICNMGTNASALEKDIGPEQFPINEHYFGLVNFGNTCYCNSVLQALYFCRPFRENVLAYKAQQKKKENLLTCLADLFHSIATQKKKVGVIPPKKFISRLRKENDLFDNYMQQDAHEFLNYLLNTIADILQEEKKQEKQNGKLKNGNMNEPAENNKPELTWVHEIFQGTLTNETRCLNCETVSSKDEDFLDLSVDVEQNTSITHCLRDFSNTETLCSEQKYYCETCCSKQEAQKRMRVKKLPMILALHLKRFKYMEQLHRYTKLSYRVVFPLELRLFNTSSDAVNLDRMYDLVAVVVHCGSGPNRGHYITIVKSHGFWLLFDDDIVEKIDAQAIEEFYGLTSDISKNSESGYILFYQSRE

Cc1cccc(NC(=O)[C@@H]2CCCN2C(=O)CCl)n1
inactive: [1] 0.315 | [2] -0.247 | [3] -0.448 | [4] -0.474 | [5] 0.305 | [6] 0.236 | [7] -0.502 | [8] -0.358
